High-throughput results from PubChem BioAssay.
HT1080 IDH1KD tx: toxicity to HT-1080 IDH1 knockdown cells (counter line). HT-1080 IDH1 knockdown viability, ATP luminescence, 48 h. Potency, µM (series often up to 46.1 µM), for the others: top-dose activity, negative = toxicity, hits mostly cytotoxic. hit rate 2% among 360,000. AID 686971;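 note: potency is the fitted concentration of half-maximal effect; 0% = DMSO wells and -100% = cell-free medium wells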
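CellTiter-Glo luminescence after 48 h compound exposure at 37 degrees C of IDH1-knockdown HT-1080 cells in 5% FBS RPMI. %Activity scaled between DMSO wells and cell-free media wells, with curves fitted and assigned curve classes.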
TDP1 cell noCPT: qHTS for Inhibitors of human tyrosyl-DNA phosphodiesterase 1 (TDP1): qHTS in cells in absence of CPT; DT40 Tdp1-/- hTDP1 cells, no CPT, ATP luminescence, 48 h; Potency, µM (top dose mostly 46.2 µM), inactives show at the highest dose activity change, negative = growth inhibition, actives largely listed as inhibitors; hit rate 15% among 420,000; note: potency is the fitted concentration of half-maximal effect; nearly all actives have a fitted effect of over 55% in size
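Readout: luminescence from CellTiter-Glo after 30 min in the dark at RT. Cells: DT40 Tdp1-/- with stable hTDP1, 400/well. Exposure: compounds alone, ≥48 hr, 37 °C.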
IL1B secr inh: blocks inflammasome-driven IL-1 beta release; THP-1 LPS/ATP IL-1B secretion, AlphaLISA, 16 h; stronger effect = lower value; activity change, % at 57.5 µM; hit rate 4.7% among 360,000; AID 743279; in the data active = activity change below about -50%; inconclusive = mostly about -30% to -49%
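Secreted IL-1B measured by AlphaLISA bead assay after 16 h compound exposure of THP-1 cells; compounds (final up to 57.5 uM) added 1 h before LPS (250 ng/mL) and ATP (1.25 mM) stimulation; lower signal means less secretion.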
DT40 TDP1 CPT: DT40-hTDP1 cell growth loss with CPT | AID 686979 | Potency, µM (highest dose often 46.2 µM), inactives show at the highest dose activity change, negative = growth inhibition, most hits filed as inhibitors | hit rate 12% among 420,000 | chicken DT40 Tdp1-/-;hTDP1 cells + 20 nM CPT, ATP luminescence, 48 h; note: potency is the fitted concentration of half-maximal effect; nearly all actives have a fitted effect of over 55% in size
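Cell growth measured by CellTiter-Glo luminescence after a minimum 48 h, 37 C compound exposure with 20 nM CPT in Tdp1-knockout DT40 cells stably expressing hTDP1, seeded 400/well; qHTS titration format.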
HT1080NT lethal: kills 2HG-producing HT-1080-NT fibrosarcoma cells | HT-1080-NT fibrosarcoma viability, CellTiter-Glo ATP luminescence, 48 h | Potency, µM (series often up to 46.1 µM), for the others: at the highest dose activity, negative = less viability, most hits filed as cytotoxic | hit rate 1.6% among 360,000 | AID 686970;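 note: NT is the 2HG producing partner of a matched IDH1 knockdown line; potency is the fitted concentration of half-maximal effect; 0% = DMSO-treated cells and -100% = media-only wells without cells; nearly all actives have a fitted effect of over 55% in size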
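Viability by CellTiter-Glo luminescence after 48 h compound exposure at 37C of HT-1080-NT cells (750/well, RPMI, 5% FBS). % activity scaled between DMSO wells and medium-only wells, then curve-fitted and categorized by curve class.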
* marks the source's active call; other numbers are inactive results; u = inconclusive; x = no result shown; [ ] = remark or other dose. In the library only some 19% were active in any assay of this set; here they are far more common. Unless noted, calls come from the whole dose curve; as a rule, active = well fitted curve in the direction sought with a large enough effect; inconclusive = small, poorly fitted or top-dose-only effect, or another doubt; inactive = no such curve, though single readings can be large; an effect the other way counts as inactive or inconclusive. Unless noted, % is set by controls: 0 for no effect and ±100 for the full control effect.

SMILES	HT1080 IDH1KD tx	TDP1 cell noCPT	IL1B secr inh	DT40 TDP1 CPT	HT1080NT lethal
N#CC1=C(N)Oc2n[nH]c(-c3ccccc3)c2C1c1ccsc1 (configuration not stated)	-2%	12µM*	40	u	-2%
CC(C)(C)c1ccc2c(c1)N(CC(=O)N1CCOCC1)C(=O)CO2	5%	5%	-9	5%	4%
Cc1cc(C(=O)N/N=C/c2cc(Cl)cc([N+](=O)[O-])c2O)c2ccccc2n1	u	u	38	u	u
COc1cccc(Nc2ncc3nc(CCc4ccccc4)c(=O)n(C)c3n2)c1	x	9%	x	-4%	x
COc1cccc(N2CCN(CC(=O)c3c[nH]c4ccc(OC)cc34)CC2C)c1 (configuration not stated)	u	21µM*	-2	21µM*	u
Cc1ccc(S(=O)(=O)NCCc2nnc3ccc(SCc4cccc(F)c4)nn23)cc1	x	23µM*	x	15µM*	x
Cc1cc2nc(-c3ccc(OCc4ccccc4C)cc3)cc(C(F)(F)F)n2n1	x	16µM*	x	u	x
NCC(c1ccccc1Cl)c1c[nH]c2ccccc12 (configuration not stated)	u	13µM*	u	5.2µM*	u
Cc1ccc(-c2nc(CS(=O)CC(=O)NCCN3CCCCC3C)c(C)o2)cc1 (configuration not stated)	6%	u	-11	-7%	5%
Nc1nnnn1/N=C/c1cccc(OCc2ccccc2Cl)c1	-27%	u	25	26µM*	-29%
CCCN(CCC)c1ncnc2nc[nH]c12	1%	u	20	u	-16%
COc1ccc(C)cc1NCc1ccc([N+](=O)[O-])cc1	2%	-24%	6	0%	6%
CN(C)CCCN(C(=O)c1nc2ccccc2s1)c1nc2ccc(F)cc2s1	1%	5.8µM*	-13	3.7µM*	2%
CCN(CC(=O)Nc1cc(Cl)ccc1C)C(=O)CC1CCCC1	16%	u	-13	-26%	1%
COc1cccc(CNC(=O)Cc2ccc(NC(=O)N3CCCCc4ccccc43)cc2)c1OC	x	18µM*	x	-10%	x
Cc1nc(N2CCOCC2)c2c3c(sc2n1)CCC3	-13%	u	16	-8%	0%
Cc1[nH]nc2c1C(C1CC=CCC1)C(C#N)=C(N)O2 (configuration not stated)	u	u	-112*	21µM*	u
COc1cccc2[nH]c3c(N4CCCC(C)C4)ncnc3c12 (configuration not stated)	-4%	23µM*	-14	u	5%
CCOC(=O)c1c(NC(=O)C(=O)N/N=C/c2ccccc2OC)sc2c1CCCCC2	1%	-19%	8	u	-2%
CC(C)OCCCNc1ncc2c(n1)CC(c1ccccc1)CC2=O (configuration not stated)	-8%	u	16	-22%	-8%
COc1ccccc1NC(=O)COC(=O)CN1C(=O)C(=O)c2ccccc21	0%	u	-10	8.2µM*	33%
COc1cccc(Oc2c(C)oc3c(CN4CCCC4)c(O)ccc3c2=O)c1	0%	1%	0	-4%	-2%
Cc1cccc(NC(=O)CS(=O)(=O)c2nc(-c3ccccc3)cn2-c2cccc(Cl)c2)c1C	x	18µM*	x	23µM*	x
NC(=O)NCc1ccccc1	1%	2%	26	13%	2%
Cc1cc(C(=O)Nc2ccccc2-c2nc(CNC(=O)c3ccc(F)cc3F)c(C)o2)c(C)o1	x	-20%	x	-3%[9.04 µM]	x
SMILES	HT1080 IDH1KD tx	TDP1 cell noCPT	IL1B secr inh	DT40 TDP1 CPT	HT1080NT lethal
CCCCN1C(=O)c2ccc(C(=O)OCC(=O)NCCc3ccc(S(N)(=O)=O)cc3)cc2C1=O	11%	-4%	14	8%	7%
Cc1c(Cl)cccc1NC(=O)CCn1c(=O)c2cccn2c2ccccc21	x	16µM*	x	u	x
Fc1ccc(C(Nc2ccccn2)c2c[nH]c3ccccc23)cc1 (configuration not stated)	-6%	u	-22	u	-20%
NS(=O)(=O)c1ccc(CCN=C(NS(=O)(=O)c2cccs2)c2ccccc2)cc1	13%	30%	15	-1%	-7%
CS(=O)(=O)Cc1cc(Sc2ccccc2)nc(-c2ccncc2)n1	-2%	-21%	45	-7%	12%
NC(Cc1ccccc1)c1csc(Nc2ccc(C(=O)NCCCO)cn2)n1 (configuration not stated)	15%	u	-4	u	-5%
COc1cc(/C(C)=N/NC(=S)NC(C)C)cc(OC)c1OC	-10%	1.2µM*	u	1.3µM*	-4%
C[C@@H]1CN([C@@H](C)CO)C(=O)c2c(c3ccccc3n2C)-c2ccccc2CO[C@H]1CN(C)C(=O)[C@H](Cc1ccccc1)N(C)C	-25%	21µM*	-11	u	u
Cc1ccc(-c2cc(-c3coc4ccccc4c3=O)c3c(n2)-c2ccccc2OC3)cc1	x	-26%	x	u	x
CCn1c(C)c(C)c2cc(C(=O)NCC(C)c3ccccc3)ccc21 (configuration not stated)	x	29µM*	x	16µM*	x
CN(CC(=O)Nc1cccc(F)c1)C(=O)c1csc2c1CCCC2	-14%	-28%	-4	-28%	-14%
Cc1ccc(-n2c(C)cc(C(=O)CSc3n[nH]c(N)n3)c2C)cc1	u	13µM*	9	u	1%
C#CCOCCOCCOCCNc1nc(N2CCN(C(=O)Cn3cc(CCCN=C(N)N)nn3)CC2)nc(N2CCN(C(=O)[C@H]([C@@H](C)CC)n3cc(CCCCN)nn3)CC2)n1	11%	-6%	-7	-27%	7%
COc1ccc(N2C(=O)CS(=O)(=O)C23C(=O)N(Cc2ccccc2)c2ccccc23)cc1 (configuration not stated)	x	u	x	-29%	x
CO/N=C(\Cn1ncc(N2CCCC2)c(Cl)c1=O)c1ccc(Cl)cc1	-2%	23µM*	-13	29µM*	-14%
CC(C)CC(c1nnnn1Cc1ccco1)N1CCN(c2cccc(Cl)c2)CC1 (configuration not stated)	-22%	16µM*	-21	u	-20%
O=[N+]([O-])c1cc(C(F)(F)F)cc([N+](=O)[O-])c1NCCNC(=S)Nc1ccc(Cl)c(Cl)c1	u	21µM*	-80*	u	16µM*
CC(C)(C)n1nc(-c2ccc(F)cc2)c2c(N)ncnc21	u	16µM*	-25	23µM*	u
COc1ccc([C@H]2N[C@]3(CCCN(Cc4ccc(F)cc4)C3=O)[C@H]3C(=O)N(Cc4ccccc4)C(=O)[C@@H]23)cc1	-3%	u	-2	u	2%
NS(=O)(=O)c1ccc(CCNC(=O)c2ccc([N+](=O)[O-])s2)cc1	-19%	u	25	16µM*	u
